Shown are actives, neighbours in structure and some others; about 3.4% of the full set was active somewhere.
GPR151 activ = activators of human GPR151, primary screen, cell-based, PathHunter beta-arrestin, luminescence. PathHunter beta-arrestin GPR151 cells. activation, % at 11.2 µM. actives 1% (n = 650,000). AID 1508602, 2020; in the data active = activation above about 4.9%;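 also: 0% = median of compound wells and 100% = cells with positive control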
Target sequence (Q8TDV0 whole entry, looked up): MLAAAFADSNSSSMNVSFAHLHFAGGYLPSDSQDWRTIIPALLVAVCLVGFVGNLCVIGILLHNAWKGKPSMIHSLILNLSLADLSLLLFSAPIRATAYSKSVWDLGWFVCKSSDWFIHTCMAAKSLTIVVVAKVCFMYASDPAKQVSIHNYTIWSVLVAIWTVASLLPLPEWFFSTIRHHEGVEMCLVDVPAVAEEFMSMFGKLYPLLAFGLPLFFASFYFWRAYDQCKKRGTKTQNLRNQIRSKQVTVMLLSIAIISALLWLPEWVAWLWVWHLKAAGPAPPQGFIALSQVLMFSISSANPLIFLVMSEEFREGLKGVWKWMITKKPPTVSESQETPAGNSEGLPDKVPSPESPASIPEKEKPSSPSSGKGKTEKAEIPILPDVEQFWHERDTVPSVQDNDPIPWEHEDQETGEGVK
TEAD-YAP inh = TEAD-YAP interaction inhibition, primary screen, TEAD-YAP interaction inhibitor project, luminescence, HEK-TIYL cells; TEAD-Gal4/YAP UAS-luciferase luminescence; inhibition, % at 9.12 µM; actives 1.4% (n = 640,000); AID 1259422, 2018; in the data active = inhibition above about 32%;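 also: 0% = median of test compound wells and 100% = reference inhibitor wells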
MITF inh = MITF inhibitors, primary screen, biochemical, AlphaScreen, human; AlphaScreen MITF homodimerization, bead proximity signal; Microphthalmia-associated transcription factor (Homo sapiens), O75030; inhibition, % at 2.6 µM; AID 1259374, 2018; actives 0.91% (n = 650,000); in the data active = inhibition above about 50%;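 also: 0% = vehicle wells with protein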
FBW7 act = FBW7 E3 ligase activators, primary screen, biochemical, AlphaScreen, human. actives 0.13% (n = 650,000). F-box/WD repeat-containing protein 7 (Homo sapiens), Q969H0. normalized activity (activation), % at 26.1 µM. AlphaScreen FBW7–phospho-cyclin E peptide binding, activator screen; in the data active = normalized activity above about 1.9%;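 also: purified mutant Fbw7 with reduced substrate affinity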
* hit, by the source's call.

SMILES	GPR151 activ	TEAD-YAP inh	MITF inh	FBW7 act
O=C1CN(C(=O)c2ccc3ccccc3n2)CCN1	-1	-4	5	0
Nc1cccc(-c2cc(C(=O)NCCc3ccc(O)cc3)ccn2)c1	0	3	10	0
CC1=C/C(=N\Nc2nc3ccccc3[nH]2)CC1	-9	32*	2	0
COC(=O)C1=CN(C)C=C(C(=O)OC)C1c1ccc(OCc2ccccc2)c(OC)c1	2	-18	-5	0
Cc1ccccc1NC(=O)c1sc(NC(=O)/C=C/c2ccccc2)nc1C	2	49*	1	0
O=C(COC(=O)c1ccccc1C(F)(F)F)c1ccc([N+](=O)[O-])cc1	0	38*	-10	0
C=CCNC(=O)c1noc2c1CC(C(C)(C)C)CC2 (stereo not drawn)	0	-3	10	0
Cc1n[nH]c(=O)nc1N/N=C/c1ccccc1O	-7	18	94*	-1
Cc1nc2c3ccccc3nc(N3CCOCC3)n2n1	1	0	3	0
COc1ccc(/C=N/NC(=O)c2cc(O)c(O)c(O)c2)cc1Cn1cc([N+](=O)[O-])cn1	2	-4	73*	0
CC(C)n1cnc2c(NC3CCN(Cc4ccccc4)CC3)nc(N3CCCC3CO)nc21 (stereo not drawn)	-1	36*	10	0
COC(=O)CN(c1cc(C)ccc1OC)S(C)(=O)=O	-1	3	8	1
CCC(C)CC(=O)Nc1nc2c(s1)C(=O)CC(C(=O)N(C)C)C2 (stereo not drawn)	0	-10	-6	0
COc1ccc(OC)c(C2C(C#N)=C(N)OC3=C2C(=O)CC(c2ccccc2)C3)c1 (stereo not drawn)	0	47*	6	0
Cc1ccc(-c2cccc3cnc(Nc4ccc5c(c4)OCO5)nc23)cn1	0	33*	12	0
Cc1cnc(Nc2ccccc2)nc1NCc1cccc(C(F)(F)F)c1	2	50*	6	0
COC(=O)c1ccc(-c2cnc3ccc(NC4CCC(O)CC4)nn23)cc1 (stereo not drawn)	1	41*	-4	0
Cc1n[nH]c(C)c1S(=O)(=O)NCc1ccccc1	0	-17	3	0
O=C(/C=C/c1ccc(Br)cc1)N1CCOCC1	3	-25	7	0
O=C(Nc1cnc2ccccc2c1)c1ccc(Cl)cc1Cl	-4	66*	10	0
O=C(NCC1CCCN(C(=O)CCN2CCCO2)C1)c1ccc(F)cc1 (stereo not drawn)	-1	-3	10	0
O=C(CCc1ccccc1)Nc1ncc(Cc2ccccc2)s1	-1	49*	8	0
CC(=O)N(C1=C(N2CCCCC2)C(=O)c2ccccc2C1=O)c1ccccc1C	-2	36*	14	0
COCCn1c(=NC(=O)C2=COCCO2)sc2cc(C)ccc21	1	-38	5	0
Cc1cccc(-c2nc(CS(=O)CC(=O)NC(C)C)c(C)o2)c1 (stereo not drawn)	1	7	7	0
SMILES	GPR151 activ	TEAD-YAP inh	MITF inh	FBW7 act
O=C(O)c1ccc(C2Nc3ccc([N+](=O)[O-])cc3C3C=CCC32)cc1 (stereo not drawn)	0	-11	76*	-2
Cc1ccc(S(=O)(=O)C2CCN(C(=O)c3cc(C)n(C)n3)CC2)cc1	0	8	3	0
O=C(Nc1nc2ccccc2[nH]1)c1cccc(Br)c1	-2	-27	8	0
C=CCOC(=O)C1=C(C)NC2=C(C(=O)CCC2)C1c1ccccc1OC(C)C (stereo not drawn)	2	-6	-3	0
Cc1c(C(=O)N2CCC[C@@H]3CN(C(=O)c4ccncc4)CC[C@H]32)[nH]c2ccc(Cl)cc12	1	5	18	1
Cc1cc(NC(=S)N(CCCN2CCCCCC2)Cc2ccco2)ccc1Cl	0	15	-5	0
CCOC(=O)c1c(NC(=O)c2ccc(Cl)s2)sc2c1CCN(C(C)C)C2	0	-8	9	2.2*
O=C(Nc1nc(-c2ccc(S(=O)(=O)N3CCCCCC3)cc2)cs1)c1cccs1	0	-1	5	0
Cc1cc(OCC(=O)NNC(=O)c2cc3ccccc3o2)ccc1Cl	0	8	7	1

Assay outcomes deposited in PubChem by The Scripps Research Institute Molecular Screening Center.
